Compounds with a hit are over-represented: about 21% of the library has one in this group of screens.
CHX counter: counter-screen hit for Shiga toxin inhibitors, cycloheximide | cell reporter, cycloheximide protein synthesis inhibition counterscreen | max response, % | actives 12% (n = 300,000) | AID 2314; in the data active = max response mostly above about 13%, no sharp cut-off; inactive = mostly below about 14%; note: read at 38.3 µM for the half of the compounds with a filed dose; 0% is about no effect
Pf growth 48h: inhibits P. falciparum growth in the first generation, 48 h. Potency, µM (top dose mostly 28.7 µM), for inactives: at the highest dose activity change, negative = inhibition, usual class: inhibitors. actives 5.9% (n = 310,000). AID 504832. P. falciparum luciferase growth in erythrocytes, 48 h; active = well fitted inhibition curve with a large enough effect; inconclusive = small, poorly fitted or top-dose-only effect, or another doubt; inactive = no such curve, though single readings can be large or run the other way; note: potency is the fitted concentration of half-maximal effect; % is set by controls: 0 for no effect and ±100 for the full control effect
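In quantitative HTS format, infected erythrocytes bearing luciferase-reporter parasites were treated for a single generation at 37 C. Luminescence after adding detection reagent served as the growth measure.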
Pf growth 96h: P. falciparum growth inhibition at 96 hours | P. falciparum luciferase reporter growth, 96 h | Potency, µM (series often up to 28.7 µM), for inactives: top-dose activity change, negative = inhibition, most hits filed as inhibitors | actives 6.9% (n = 320,000) | AID 504834; active = well fitted inhibition curve with a large enough effect; inconclusive = small, poorly fitted or top-dose-only effect, or another doubt; inactive = no such curve, though single readings can be large or run the other way; note: potency is the fitted concentration of half-maximal effect; % is set by controls: 0 for no effect and ±100 for the full control effect
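Luminescence readout: decreased luciferase signal marks inhibited growth of reporter-expressing P. falciparum in infected red cells (2% hematocrit, 0.05% parasitemia final), exposed to compound two generations (96 h, 37 C, 5% CO2).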
NS1 inh: inhibitors of influenza NS1 protein function | Potency, µM (titrated, usually from 46.1 µM), for inactives: at the highest dose activity, positive = more growth | actives 0.4% (n = 270,000) | AID 2326; note: potency is the fitted concentration of half-maximal effect; actives are rising curves; nearly all actives have a fitted effect of over 50% in size
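Read-out: OD600 growth recovery of NS1-expressing budding yeast. Cells grown overnight at 30C in -URA glucose medium, washed, resuspended and diluted 1:100 in 2% galactose assay medium, pH 6.0. Same strain lacking NS1 served as positive control.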
Shiga inhibitor: Shiga toxin inhibition. Vero cells, Shiga toxin protein synthesis inhibition reporter. AID 2315. inhibition, % at 38.7 µM. actives 9.2% (n = 290,000); in the data active = inhibition mostly above about 28%, no sharp cut-off; inactive = mostly below about 43%; note: 0% is about no effect
SARS PLP yeast: blocks SARS-CoV papain-like protease in a yeast assay. S. cerevisiae expressing SARS-CoV PLpro, growth rescue. AID 485353. Potency, µM (doses to about 32.9 µM), without a hit: at the top dose activity, positive = growth rescue, most hits filed as activators. actives 0.19% (n = 330,000); note: potency is the fitted concentration of half-maximal effect; 0% is about no effect; nearly all actives have a fitted effect of over 55% in size
* hit, by the source's call; ? = inconclusive; / = no result shown; + = active, no number; [ ] = dose if it differs, or a comment. Unless noted, calls come from the whole dose curve.

SMILES | CHX counter | Pf growth 48h | Pf growth 96h | NS1 inh | Shiga inhibitor | SARS PLP yeast
COc1ccc(-c2nc(CSCC(=O)NCC3CCCO3)c(C)o2)cc1OC (stereo not drawn) | 1.0 | 58.2% | 14.7µM* | -4.9% | -10.6 | -1.0%
CCN1C(=O)C2(C(C(=O)c3cc4ccccc4o3)=C(O)C(=O)N2CCCN(C)C)c2ccccc21 (stereo not drawn) | 1.6 | 3.9% | 10.7% | -0.3% | 16.4 | -0.2%
O=C(Nc1nnc(SCc2ccc(F)cc2)s1)c1ccccn1 | 40.0* | ? | ? | / | 93.3* | -23.7%
Cc1ccc(OCC(=O)Nc2ccc(F)cc2)c([N+](=O)[O-])n1 | 56.4* | 347.8% | 314.5% | 5.8% | + | -1.8%
CCCCCn1c(=O)c(C(=O)NCc2ccncc2)c(O)c2ccccc21 | -0.6 | 1.65µM* | 69.5% | -195.5% | 20.5 | -7.9%
CC(=O)NC1C(=O)N=C(SC(C)C(=O)Nc2cccc(Cl)c2)NC1=O (stereo not drawn) | -3.8 | -19.4% | 2.6%[5.75 µM] | 6.9% | -20.6 | 0.0%
O=C(c1cc(COc2ccccc2)on1)N1CCCC(OCc2cccnc2)C1 (stereo not drawn) | 8.5 | 1.3% | ? | -13.2% | 7.0 | 14.1%
CCCCn1cc(C(=O)c2cc(Br)ccc2O)cc(C#N)c1=O | -0.8 | 1.65µM* | 2.08µM* | 8.2% | -4.3 | -16.2%
COc1cc(C(=O)Nc2nc(C)c(Cc3ccc4c(c3)OCO4)s2)cc(OC)c1OC | 0.3 | ? | ? | ? | 10.1 | 3.4%
COc1ccc(CCNC(=O)Cc2cccs2)cc1 | 9.1 | -16.7% | 69.7% | 3.8% | 20.4 | -0.3%
Cc1ccnc(N/C=C/C(=O)c2ccc(Br)cc2)c1 | 48.8* | 58.0% | 122.0% | -6.2% | 110.3* | -2.3%
CCOC(=O)C1=C(C)N=c2s/c(=C\c3ccc(OCC(=O)O)c(OC)c3)c(=O)n2C1c1ccc(OC)cc1 (stereo not drawn) | -1.7 | ? | ? | 8.1% | -2.9 | -0.5%
Cc1n[nH]c(=O)nc1N/N=C/c1ccco1 | 11.1 | ? | -15.8% | / | 28.3* | -8.6%
CCOC(=O)Cc1c(C)nc2cc(C)nn2c1C | -2.6 | -0.8% | 13.1µM* | 0.9% | 20.8 | 0.0%
COc1cc(/C=N/Nc2nc(=O)[nH]nc2C)cc(OC)c1O | 26.6* | ? | ? | 0.9% | 94.5* | -0.3%
COC(=O)C1=C(c2ccc(F)cc2OCc2ccccc2)C[C@@H]2CC[C@H]1N2C(=O)NCc1ccc2c(c1)OCO2 | / | 2.94µM* | ? | / | / | -13.9%
CNCCCOc1cc(C)cc(C)c1C | -1.7 | -22.8% | ? | -3.0% | -11.7 | 0.7%
Cc1ccccc1NC(=O)c1nc2nccc(C)n2n1 | 37.6* | 312.2% | 79.4% | / | 71.7* | -1.3%
C#CCOCCOCCOCCNc1nc(N2CCN(C(=O)C(Cc3ccc(O)cc3)n3cc(C(N)CC(C)C)nn3)CC2)nc(N2CCN(C(=O)C(Cc3cc4ccccc4[nH]3)n3cc(C(N)Cc4ccc(O)cc4)nn3)CC2)n1 (stereo not drawn) | -0.9 | ? | 13.1µM* | 4.4% | -18.6 | 0.3%
CCOc1ccc(NC(=O)c2ccc(NC(=O)Cc3n[nH]c(=O)c4ccccc34)cc2)cc1 | 9.6 | -35.1% | -25.3% | 7.7% | 11.1 | 1.7%
COc1cc(/C=N/NC(=O)CNc2n[nH]c(=O)[nH]c2=O)ccc1O | 0.6 | -7.2% | 44.5% | -0.4% | -14.8 | 17.3%
CCOC(=O)C1=C(C)N=c2s/c(=C/c3ccco3)c(=O)n2C1c1cccc(OC)c1 (stereo not drawn) | 20.6* | ? | -9.4% | ? | 32.6 | -15.6%
CCCC[n+]1ccn(C2=C([O-])c3ccccc3C(=O)/C2=N\S(=O)(=O)c2ccc(Br)cc2)c1 | 1.4 | 3.29µM* | ? | 14.1% | 2.0 | 13.2%
COc1cccc(C2N(c3ccc(Cl)cc3)C(=O)C3CCCN32)c1 (stereo not drawn) | -1.5 | -3.1% | 5.22µM* | -28.3% | -3.0 | -10.0%
COc1ccccc1NC(=O)CCCN1C(=O)C2CC=CCC2C1=O (stereo not drawn) | -2.7 | 9.2% | 6.57µM* | -1.8% | -0.9 | -1.7%
O=P(C(=NCCO)NO)(N1CCOCC1)N1CCOCC1 | 1.6 | 25.2% | 28.4% | 1.2% | / | -0.9%
